# Bioassay records: PubChem BioAssay, National Center for Advancing Translational Sciences (NCATS)
# Vif-A3G inh: inhibitors of Vif-APOBEC3G interaction; Q9HC16; HeLa A3G-eYFP + Vif (tagged APOBEC3G with the HIV-1 protein that degrades it), YFP fluorescence, overnight; Potency, µM (highest dose often 46.1 µM), for inactives: at the top dose activity, negative = active, usual class: inhibitors; 410,000 compounds, 0.076% hits; also: potency is read from the fitted curve at half-maximal effect; % is scaled to controls: 0 for no effect and ±100 for the full control effect; nearly all actives have a fitted effect of over 60% in size
#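 Read-out is eYFP fluorescence (Ex 488/Em 500-530) from Vif-expressing HeLa A3G-eYFP cells; more signal means A3G escaped Vif-mediated degradation. Cells plated overnight, compound pinned in, incubated overnight at 37 deg C.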
# LDHA block: inhibitors of human lactate dehydrogenase A; P00338; purified LDHA, NADH/diaphorase-resazurin fluorescence; active compounds read low; activity change, % (values are at about 110 or 230 µM); 480,000 compounds, 0.15% hits; AID 1347041; in the data active = activity change below about -30%; inconclusive = mostly about -25% to -30%;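 also: plate controls were DMSO wells for no effect and wells without enzyme for full effect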
#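 Human LDH5 (2 nM) was incubated with 0.06 mM NADH and 0.2 mM pyruvate for 5 min at room temperature in Tris pH 7.4. Remaining NADH was coupled through diaphorase/resazurin, and resorufin fluorescence was read at 0 and 20 min.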
# PTHR1 agonist: PTHR1 (human) receptor agonism; AID 743266; Potency, µM (series often up to 115 µM), inactives show at the highest dose activation, most hits filed as activators; Q03431; 410,000 compounds, 0.075% hits; HEK293 GP2 PTHR1 cells, GloSensor cAMP luminescence, 1 h; also: potency is read from the fitted curve at half-maximal effect; nearly all actives have a fitted effect of over 55% in size
#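 HEK-293-derived GP2 cells expressing PTHR1 and a GloSensor cAMP reporter, 3,000/well, plated overnight, given luciferin plus IBMX (each 0.5 mM as added) for 1 h at 37 °C, then compound for 1 h at 37 °C. Luminescence was read after 15 min at room temperature.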
# Vif-APOBEC3F blk: Vif-A3F binding inhibition; HeLa A3F-eYFP + Vif (tagged APOBEC3F with the HIV-1 protein that degrades it), YFP fluorescence increase; Potency, µM (top dose mostly 46.1 µM), inactives show at the highest dose activity, negative = active; 390,000 compounds, 0.2% hits; AID 602313; also: potency is read from the fitted curve at half-maximal effect; % of control where 0% means no effect; nearly all actives have a fitted effect of over 65% in size
#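 HeLa cells stably expressing A3F-eYFP plus Vif, plated and incubated overnight at 37 deg C, then exposed to compounds overnight at 37 deg C. Blocked degradation read as raised yellow fluorescence (Ex 488/Em 500-530).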
# mIDH1 inhibitor: blocks human mutant IDH1 R132H enzyme; Potency, µM (highest dose often 76.6 µM), for inactives: top-dose activity change, negative = inhibition, usual class: inhibitors; IDH1-R132H enzyme, NADPH consumption, diaphorase/resazurin fluorescence; O75874; 390,000 compounds, 0.093% hits; also: potency is read from the fitted curve at half-maximal effect; % is scaled to controls: 0 for no effect and ±100 for the full control effect; nearly all actives have a fitted effect of over 65% in size
# Target sequence (O75874 whole entry R132H, stated change not applied): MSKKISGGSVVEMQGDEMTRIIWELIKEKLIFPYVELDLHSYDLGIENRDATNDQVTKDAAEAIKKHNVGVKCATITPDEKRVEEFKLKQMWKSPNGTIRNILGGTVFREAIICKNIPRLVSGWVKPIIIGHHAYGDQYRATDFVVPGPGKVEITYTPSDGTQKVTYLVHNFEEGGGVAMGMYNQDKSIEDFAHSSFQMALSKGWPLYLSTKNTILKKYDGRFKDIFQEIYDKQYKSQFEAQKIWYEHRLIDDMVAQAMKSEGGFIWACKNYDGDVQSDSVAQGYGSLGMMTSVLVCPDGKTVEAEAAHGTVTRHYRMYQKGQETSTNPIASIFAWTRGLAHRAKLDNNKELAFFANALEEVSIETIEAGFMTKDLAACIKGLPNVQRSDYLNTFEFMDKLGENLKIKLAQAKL
#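 IDH1-R132H (0.5 ug/mL) preincubated 30 min with compound, then NADPH (0.016 mM) and alpha-KG (2 mM) added; 80 min at RT, pH 7.5. Remaining NADPH coupled via diaphorase/resazurin to fluorescence (540/590 nm); concentration-response curves normalized to no-enzyme control.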
# PINK1 modulator: PINK1 expression modulation | PINK1 immunofluorescence, high-content cytometry, 24 h | Potency, µM (top dose mostly 76.6 µM), for the others: at the top dose activation (PINK1 increase), hits mostly activators | 410,000 compounds, 0.2% hits | AID 624263; active = well fitted activation curve with a large enough effect; inconclusive = small, poorly fitted or top-dose-only effect; cell line not stated here; also: potency is read from the fitted curve at half-maximal effect; % of control where 0% means no effect; nearly all actives have a fitted effect of over 65% in size
#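 A stable cell line was treated with compounds at 5 concentrations for 24 hours, with CCCP as control. PINK1 levels and mitochondrial localization were measured by immunofluorescence with mitochondrial, cell and nuclear markers after fixation, read by laser-scanning cytometry.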
# Numbers without * were called inactive; i = inactive; ? = inconclusive; . = no result given; [ ] = another dose, or the depositor's remark. In the library only some 0.59% were active in any assay of this set; here they are far more common. Unless noted, calls follow the shape of the dose curve; as a rule, active = well fitted curve in the direction sought with a large enough effect; inconclusive = small, poorly fitted or top-dose-only effect, or another doubt; inactive = no such curve, though single readings can be large; an effect the other way counts as inactive or inconclusive.
SMILES,Vif-A3G inh,LDHA block,PTHR1 agonist,Vif-APOBEC3F blk,mIDH1 inhibitor,PINK1 modulator
CNc1nc(Nc2ccc(C)c(C)c2)c2cnn(C)c2n1,.,-5,.,.,.,.
O=C(Nc1nc2c(F)cccc2s1)c1ccc(S(=O)(=O)N2CCCc3ccccc32)cc1,-3%,-2,-13%,1%,-6%,12%
O=C1/C(=C\c2ccc(O)c(O)c2)SC(=S)N1Cc1ccccc1,22µM*,13,-18%,?,?,7%
COC(=O)c1ccccc1-c1c2ccc(=N)cc-2oc2cc(N)ccc12,10%,-58*,i,21%,?,40µM*
CSc1ccccc1C(=O)NC(C)(C#N)C1CC1 (stereo not drawn),.,7,.,.,.,.
Fc1ccccc1Nc1nc2ccccc2n2nnnc12,-27%,-9,i,25µM*,-13%,11%
Cn1c(=O)c2c(nc(NCCc3ccc(F)cc3)n2Cc2ccc(Cl)cc2)n(C)c1=O,.,9,.,.,.,.
Cc1ccc(NC(=O)c2cc(C(=O)c3cc(Cl)ccc3O)cn(-c3ccc(C)cc3)c2=O)cc1,-4%,0,-6%,0%,2%,35µM*
CCC(Oc1ccc(F)cc1)C(=O)Nc1nc(-c2ccc(F)cc2)ns1 (stereo not drawn),2%,0,-48%,?,-12%,28µM*
CCN(CC)CCCNCC(=O)Nc1cc(C)on1,-5%,-30*,10%,-6%,3%,1%
O=C(Nc1ccccc1-c1nc2ccccc2[nH]1)c1ccc(N2C(=O)CCC2=O)cc1,?,-6,-23%,11µM*,3%,?
Nc1c(C(=O)C2CC2)sc2nc(-c3cccs3)cc(C(F)(F)F)c12,-53%,-4,i,0.63µM*,3%,?
Cc1ccc(-n2c(C)cc(/C=C3\SC(=O)NC3=O)c2C)cc1,0%,-1,-34%,1%,4%,2%
Cn1c(=O)c2c(ncn2CC(=O)Nc2ccccc2Oc2ccccc2Cl)n(C)c1=O,.,-5,.,.,.,.
Cc1cccc(NC(=O)C(C)OC(=O)c2ccccc2NS(=O)(=O)c2cc(C)c(C)c([N+](=O)[O-])c2)c1 (stereo not drawn),-6%,0,-37%,0%,0%,20µM*
CCCC[n+]1c(/C=C/c2ccc(N(C)C)cc2)sc2ccccc21,0%,1,.,.,.,5µM*
COc1ccccc1C1C=C(C(=O)O)Nc2c(C(=O)Nc3ccc(C)cc3)cnn21 (stereo not drawn),.,5,.,.,.,.
CCCCNc1c(-c2ccc(SC3CCCCC3)c(OC)c2)nc2ccc(C)cn12,-3%,5,-51%,-11%,0%,25µM*
CCCCSc1nnc(-c2c[nH]c3ccccc23)n1C1CC1,.,-6,.,.,.,.
Cc1c(C#N)c(N)nc2c3c(sc12)NC(=O)CC3c1ccc(F)cc1 (stereo not drawn),0%,17,9%,4%,7%,?
CN(C)c1ccc(/C=C(/C(=O)c2ccc(Cl)cc2Cl)n2cncn2)cc1,13µM*,-3,-89%,?,2%,5%
O=c1c2sccc2nc(SCc2nc(-c3cccc(C(F)(F)F)c3)no2)n1C1CC1,.,4,.,.,.,.
O=C1c2cccc3c(N4CCCCC4)ccc(c23)C(=O)N1c1cccc(O)c1,?,-8,-35%,4µM*,?,5%
Cc1nnc(CN2CCC(NC(=O)c3cnn(C)c3)CC2)o1,.,6,.,.,.,.
N#CC1=C(N)NC(SCc2ccc(Br)cc2)=C(C#N)C12CCCCC2,-19%,-5,-85%,-15%,-1%,?
SMILES,Vif-A3G inh,LDHA block,PTHR1 agonist,Vif-APOBEC3F blk,mIDH1 inhibitor,PINK1 modulator
O=C(O)CN1C(=O)/C(=C\c2ccccc2OCc2ccc(F)cc2)SC1=S,3%,-6,?,9%,1%,-2%
CCC(C)Sc1cc(-c2nc3cc(C)ccn3c2NC2CCCCC2)ccc1OC (stereo not drawn),?,6,-44%,?,7%,13µM*
O=C(Nc1ccc(Cl)cc1)Nc1ccc(N2CCCC2)c(S(=O)(=O)Nc2ccccc2Cl)c1,-7%,-5,-29%,-10%,-1%,2.8µM*
N#CCCN1CCN(Cc2cc(-c3ccccc3)ccc2O)CC1,-4%,-8,16µM*,-1%,6%,-1%
CCc1nnc(NC(=O)c2cccc3ncccc23)s1,.,0,.,.,.,.
COc1ccccc1N1CCN(C(=O)CCNS(=O)(=O)c2ccc3[nH]c(=O)ccc3c2)CC1,.,1,.,.,.,.
Clc1ccc2c(Cl)cc[n+](CCC3CCCCC3)c2c1,-5%,-36*,.,.,.,1%
OC(Cn1cnnc1)c1ccccc1 (stereo not drawn),1%,-37*,-5%,7%,0%,2%
CCN(CC)c1nc2c(c(=O)n(C)c(=O)n2C)n1Cc1ccc(F)cc1,.,-2,.,.,.,.
Nc1nc(O)c(Sc2ccccc2[N+](=O)[O-])c(=O)[nH]1,2%,-52*,i,-20%,-1%,3%
C=CCN1C(=O)/C(=C2/Sc3ccc(OC)cc3N2C)SC1=Nc1cccc(O)c1,11µM*,0,i,11µM*,-5%,?
CN(C)CCCNCc1cccs1,.,1,.,.,.,.
COc1ccc(-c2nc3cc(NC(=O)c4cc(Cl)ccc4OC)ccc3o2)cc1,.,15,.,.,.,.
COc1cc2c(C#CCCO)c(-c3ccsc3)oc(=O)c2cc1OC,10%,1,i,5%,-9%,0%
CCOC(=O)c1c(-c2ccccc2)csc1NC(=O)c1cc(-c2cccc(OC)c2)on1,1%,0,40µM*,-4%,-4%,0%
c1ccc(-c2cnc(SCCN3CCOCC3)n2CC2CCCO2)cc1 (stereo not drawn),1%,-32*,-8%,-3%,0%,-1%
CCCCCC(=O)N1C[C@@H](O)[C@H](n2cc(-c3ccc(F)cc3)nn2)C[C@@H]1c1ccc(C)cc1,-11%,-19,i,-15%,-17%,10%
Cc1ccc(C(=O)COC(=O)C2CC(=O)N(c3ccccc3)C2)cc1 (stereo not drawn),.,1,.,.,.,.
CC1(C)Cc2ccccc2C2CC(O)C(=O)N21 (stereo not drawn),?,-7,i,25µM*,2%,.
Cc1nc(C)c(C(=O)Nc2ccc(Oc3ccccc3)cc2)o1,3%,-5,-2%[57.5 µM],-5%,5%,5.6µM*
